Inconclusive results are not listed. A call without a number means that no potency is given here. Activity calls are given as the source filed them. Calls follow the shape of the dose curve; as a rule, active = well fitted inhibition curve with a large enough effect in the repeat runs; inconclusive = weak or mixed curves; inactive = flat fitted curve, though single readings scatter.
Assay: qHTS assay to identify small molecule HDAC inhibitors (AID 1259364); also: nearly all actives have a fitted effect of over 45% in size; as to activity change, negative = inhibition: top concentration of the series differs between compounds
Conditions: HCT-116 HDAC-Glo I/II luminescence, 2 h; series mostly up to 92.4 µM
Description: U.S. Tox21 Program National Center for Advancing Translational Sciences [NCATS] NIH Chemical Genomics Center [NCGC] U.S. Environmental Protection Agency [EPA] National Institutes of Environmental Health Sciences [NIEHS] National Toxicology Program [NTP] U.S. Food and Drug Administration [FDA] Tox21 Assay Overview: Histone deacetylases (HDACs) are a group of epigenetic enzymes that regulate gene expression by histone deacetylation. HDACs are capable of introducing epigenetic modifications and such aberrations contribute to the onset and progression of several human diseases, thus making HDACs a popular therapeutic target. For identifying endogenous class I/II HDAC inhibitors a homogenous, luminogenic HDAC I/II cell based assay was used to measure the relative activity of class I and II HDACs from cells. Wild type HCT-116 cells were used to screen Tox21 libraries for identifying class I/II HDAC inhibitors.
Tox21 Assay Protocol Summary: HCT-116 cells were dispensed at 1,500 per well in 5uL of culture medium into white solid bottom 1536-well plates (Greiner Bio-One, Monroe, NC) using a Multidrop Combi (Thermo Scientific, Waltham, MA) dispenser. The assay plates were incubated at 37 C and 5% CO2 for an overnight, and then 23nL of compounds dissolved in DMSO and positive control were transferred using a Pintool station (Wako, San Diego, CA). The assay plates were incubated at 37C and 5% CO2 for 2hr. After compound treatment, 4uL of HDAC-Glo reagent (Promega Corporation, Madison, WI) was added to each well of the assay plates using Flying Reagent Dispenser (FRD, Aurora Discovery, San Diego, CA) and incubated the assay plates at room temperature for 30min. The luminescence signal was quantified using a ViewLux plate reader (Perkin Elmer, Shelton, CT).
Potency is read from the fitted curve at half-maximal effect.

Row | SMILES | Potency | activity change, negative = inhibition
1 | C[C@@H](C1=C(CCN(C)C)Cc2ccccc21)c1ccccn1 | inactive | –
2 | CCN(CC)CCNC(C(=O)OCCC(C)C)c1ccccc1 (stereo not given) | inactive | –
3 | C=C(C)C(=O)OCCOc1ccccc1 | 27.3 µM (active) | –
4 | O=c1[nH]cnc2ccccc12 | inactive | –
5 | CC(C)CCCCCCOC(=O)c1ccc(C(=O)OCCCCCCC(C)C)c(C(=O)OCCCCCCC(C)C)c1 | inactive | –
6 | CCCC[C@H]1CN(CC2CCOCC2)C(=O)OC12CCN(C1(C)CCN(C(=O)c3c(C)ncnc3C)CC1)CC2 | inactive | –
7 | CN(C(=O)CCCOc1ccc2[nH]c(=O)ccc2c1)C1CCCCC1 | inactive | –
8 | Cc1cc(NC(=O)C(=O)O)cc(C)c1Oc1ccc(O)c2c1CCC2 | inactive | –
9 | O=C(O)COC(=O)Cc1ccccc1Nc1c(Cl)cccc1Cl | inactive | –
10 | CC(Cc1cccc(C(F)(F)F)c1)NCCOC(=O)c1ccccc1 (stereo not given) | inactive | –
11 | CCCC(C)C | inactive | –
12 | CC(C)CC=O | inactive | –
13 | O=C(c1ccccc1)c1ccc2n1CCC2C(=O)O (stereo not given) | 7.5 µM (active) | –
14 | COC(=O)CSc1cc(N=c2sc(=O)n3n2CCCC3)c(F)cc1Cl | inactive | –
15 | C=CC[N+]1([C@H]2C[C@H]3[C@@H]4CC[C@H]5C[C@H](OC(C)=O)[C@@H](N6CCCCC6)C[C@]5(C)[C@H]4CC[C@]3(C)[C@H]2OC(=O)CC)CCCCC1 | inactive | –
16 | Cc1ccccn1 | inactive | –
17 | NC[C@H]1O[C@H](O[C@H]2[C@H](O)[C@@H](O[C@H]3O[C@H](CO)[C@@H](O)[C@H](N)[C@H]3O)[C@H](N)C[C@@H]2N)[C@H](O)[C@@H](O)[C@@H]1O | – | -0.959% [at 8.39 µM] (inactive)
18 | CC1=CCC(C(C)C)C=C1 (stereo not given) | inactive | –
19 | Oc1ccc(Sc2ccc(O)cc2)cc1 | inactive | –
20 | CC(C)CCCC(C)CCO (stereo not given) | inactive | –

Row | SMILES | Potency | activity change, negative = inhibition
21 | N=C(N=C(N)N)N1CCOCC1 | inactive | –
22 | CC(C(=O)O)c1ccc(-c2ccccc2)c(F)c1 (stereo not given) | 43.3 µM (active) | –
23 | C=CC(C)(CCC=C(C)C)OC(=O)c1ccccc1 (stereo not given) | inactive | –
24 | CC(=O)CC(=O)c1ccccc1 | inactive | –
25 | CC(C)NCC(O)COc1ccc(CC(N)=O)cc1 (stereo not given) | inactive | –
26 | CCCCCc1ccc(N)cc1 | inactive | –
27 | CC(C)c1ccccc1C(C)C | inactive | –
28 | Oc1ccc(Cc2ccccc2)cc1 | inactive | –
29 | C=CC(=O)OCC(C)OCC(C)OCC(C)OC(=O)C=C (stereo not given) | inactive | –
30 | Cn1sccc1=O | inactive | –
31 | O=C(C(=O)c1ccc(Br)cc1)c1ccc(Br)cc1 | – | 4.75% [at 19 µM] (inactive)
32 | CCCCC(CC)COCCCN (stereo not given) | inactive | –
33 | CCCCCOC(=O)COc1cc(N2C(=O)C3=C(CCCC3)C2=O)c(F)cc1Cl | inactive | –
34 | CCCCCCCCCCCCCCCCCBr | – | 6.57% [at 19 µM] (inactive)
35 | Cc1ccc(C(C)c2ccc(C)c(C)c2)cc1C | inactive | –
36 | CC(=O)OCCc1ccccc1 | inactive | –
37 | CC(=O)c1c(C)c([N+](=O)[O-])c(C(C)(C)C)c([N+](=O)[O-])c1C | inactive | –
38 | CCC(=O)OC(C)(C)C1CC=C(C)CC1 (stereo not given) | inactive | –
39 | COc1ccccc1OC(=O)Oc1ccccc1OC | inactive | –
40 | O=C1Nc2cc(Cl)ccc2Oc2ccccc21 | inactive | –
